In all, about 2,300 compounds went through this assay and about 1,200 (52%) were called active. Another 34% or so got no clear call; they are omitted. The call rests on the fitted dose curve; in most records, active means well fitted inhibition curve with a large enough effect; inconclusive means small, poorly fitted or top-dose-only effect, or effect the other way; inactive means no such curve, though single readings can be large or run the other way. So high a share suggests a set chosen from earlier hits. The list shows a part of the results.
Experiment: Confirmation screen for delayed death inhibitors of the malarial parasite plastid, 48 hour incubation; further: nearly all actives have a fitted effect of over 65% in size
Settings: P. falciparum-infected erythrocytes, luciferase growth; series mostly up to 28.7 µM
In short: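 Erythrocytes infected with luciferase-expressing P. falciparum (2% hematocrit, 0.1% parasitemia) incubated with compounds 48 hours at 37 C, 5% CO2, in RPMI/Albumax. Growth inhibition scored as reduced luminescence after detection reagent.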
Potency means the concentration at half of the fitted maximal effect.

Compound	Potency
OC1(c2cccs2)CN(c2ccc(Br)cc2)C2=[N+]1CCCS2 (stereo not given)	12.6 µM (active)
CCN(Cc1ccccc1)C(=O)CSc1ncn[nH]1	inactive
CCc1noc(C)c1C(=O)N1CCC(CCC(=O)Nc2cccc(C)c2)CC1	11.2 µM (active)
CCOC(=O)C1(CCc2ccccc2)CCN(Cc2ccccn2)CC1	4.47 µM (active)
Clc1cccc(CN2CCc3c([nH]c4ccccc34)C2)c1	12.6 µM (active)
COc1cccc(NC(=O)c2nc(S(C)(=O)=O)ncc2Cl)c1	inactive
O=C(NCc1cccc(Cl)c1)C1CCC(=O)N(CC2CCCCC2)C1 (stereo not given)	14.1 µM (active)
Cc1ccc(-c2cc(C(=O)N/N=C/C=C/c3ccco3)c3ccccc3n2)cc1C	10 µM (active)
Cc1cc(OCC(=O)N[C@@H](CSCc2ccccc2)C(=O)O)c2c(C)c(C)c(=O)oc2c1	14.1 µM (active)
Cc1ccc2cc(C)c(SCC(=O)NCc3ccco3)nc2c1	inactive
Cc1ccc[n+](CC(=O)Nc2ccc(C)c(C)c2)c1	14.1 µM (active)
C(=N\N(c1ccccc1)c1ccccc1)/c1ccccn1	inactive
Cc1ccc2c(c1)C1CC(C)(O2)N(c2cccc(C(=O)N3CCN(c4ccccn4)CC3)c2)C(=O)N1 (stereo not given)	12.6 µM (active)
COc1cc(C(=O)/C=C/c2cccnc2)ccc1O	12.6 µM (active)
N=C1S/C(=C\c2ccco2)C(=O)N1c1nccs1	14.1 µM (active)
CCCCCCC1C(C#N)=C(N)OC2=C1C(=O)CCC2 (stereo not given)	inactive
Cc1ccccc1C1=NC(C(F)(F)F)(C(F)(F)F)c2c(n(-c3ccc(F)cc3)c(=O)[nH]c2=O)N1	10 µM (active)
COc1cccc(CN(C)CC2CCCN(CCc3ccc(Cl)cc3)C2)c1OC (stereo not given)	10 µM (active)
C[C@@H]1c2cccc(O)c2C(O)=C2C(=O)[C@@]3(O)C(O)=C(C(N)=O)C(=O)[C@@H](N(C)C)[C@@H]3[C@@H](O)[C@@H]21	4.47 µM (active)
Cc1ccc(C)c(N(CC(=O)Nc2cc(Cl)ccc2Oc2ccccc2)S(C)(=O)=O)c1	11.2 µM (active)
COc1cnc(-c2ccccn2)nc1N(C)c1ccccc1	3.55 µM (active)
CCOc1ccc(N(C(=O)c2snc(C(N)=O)c2N)C(C(=O)NCC2CCCO2)c2c[nH]c3ccccc23)cc1 (stereo not given)	3.55 µM (active)
CCOC(=O)Cn1nnnc1C(CC)N(Cc1cccs1)Cc1cc2ccc(OC)cc2[nH]c1=O (stereo not given)	10 µM (active)

Compound	Potency
C#CCn1c(S(=O)(=O)Cc2ccc(C)cc2)nc(-c2ccccc2)c1-c1ccccc1	12.6 µM (active)
CCc1ccc(OCCNC(=O)c2ccccc2SCc2ccccc2)cc1	14.1 µM (active)
CCOC(=O)c1c(C)nc(C)c(C(=O)OCC)c1-c1ccc(Br)cc1	12.6 µM (active)
N#Cc1c(SCC(=O)Nc2ccc(C(F)(F)F)cc2)sc2c(O)cc(=O)[nH]c12	0.316 µM (active)
O=C(CSc1nnc(NC(=O)c2ccccc2[N+](=O)[O-])s1)NCC1CCCO1 (stereo not given)	inactive
C=CCN(c1ccccc1)S(=O)(=O)c1cccc(C(=O)N2CC(C)CC(C)C2)c1 (stereo not given)	14.1 µM (active)
O=C(NNC(=O)c1ccc(Br)s1)c1ccc(F)c(S(=O)(=O)N2CCOCC2)c1	inactive
Cc1c(Cc2ccccc2)c(=O)oc2cc(OC(C)C(=O)NCC3CCC(C(=O)O)CC3)c(Cl)cc12 (stereo not given)	12.6 µM (active)
NC(=O)C1CCN(c2nc(C3CC3)nc3c2nnn3Cc2ccccc2Cl)CC1	4.47 µM (active)
Fc1ccc(C2CC(c3ccco3)=NN2c2ccccc2)cc1 (stereo not given)	inactive
Cc1cc(=O)oc2c1ccc1oc(/C(=N/O)c3ccccc3)c(C)c12	7.94 µM (active)
O=C(CCl)NCCN1C(=O)S/C(=C\c2cccnc2)C1=O	7.94 µM (active)
Cc1ccc(Cc2cnc(N3C(=N)SC(C)C3=O)s2)cc1 (stereo not given)	inactive
CCOC(=O)C(=Cc1ccc(Br)cc1)C(=O)OCC	10 µM (active)
CCOC(=O)CSc1nnc(NC(=O)c2cccc([N+](=O)[O-])c2)s1	12.6 µM (active)
CCCc1c(CC)c(=N)c2ccccc2n1C	0.282 µM (active)
O=S(=O)(Nc1ccc(O)c(Sc2nc3ccccc3s2)c1)c1cccc2ccccc12	15.8 µM (active)
Cc1c(OC(C)C(=O)NCc2cccnc2)ccc2c3c(c(=O)oc12)CCCC3 (stereo not given)	1.58 µM (active)
COc1ccc(NC(=O)c2ccc(CN3CCN(c4ccccc4)CC3)cc2)cc1OC	10 µM (active)
COc1ccc(/C=C2\CC/C(=C\c3ccc(OC)c(OC)c3)C2=O)cc1OC	15.8 µM (active)
NC(=O)c1ccc(NC(=O)C#Cc2ccccc2)cc1	5.01 µM (active)
Cn1c(CCN2CCCC2)nc2cc(NS(=O)(=O)c3ccc(Cl)cc3)ccc21	11.2 µM (active)
COc1ccc([C@@]2(C(C)C)ON(c3ccccc3C(F)(F)F)C2=O)cc1	1.12 µM (active)

Compound	Potency
O=C(CNC(=O)c1ccco1)OCC(=O)c1ccccc1	inactive
CN(c1ccccc1)S(=O)(=O)c1ccc(NC(=O)c2nc(S(C)(=O)=O)ncc2Cl)cc1	inactive
COCCN(C(=O)CCCC(=O)Nc1ccccn1)C(C(=O)NC1CCCCC1)c1ccc(C)cc1 (stereo not given)	11.2 µM (active)
O=C(c1ccc(OC2CCN(Cc3ccccc3OC(F)F)CC2)cc1)N1CCCC1	2.24 µM (active)
COc1ccc(Nc2cccc(Cl)c2)c(C(=O)O)c1	inactive
O=C(O)CCCCCNc1nc(-c2ccccc2)nc2ccccc12	12.6 µM (active)
CN(CCOc1ccccc1)C(=O)C1CCC(=O)N(CCN2CCOCC2)C1 (stereo not given)	inactive
CCCCCCn1ccc(=N)cc1	7.08 µM (active)
CC(=O)N1CCSc2ccc(S(=O)(=O)Nc3ccc(C)cc3)cc21	10 µM (active)
C#CCOCCOCCOCCNc1nc(N2CCN(C(=O)Cn3cc(CC(C)O)nn3)CC2)nc(N2CCN(C(=O)[C@H](C)n3cc(CCCN=C(N)N)nn3)CC2)n1 (stereo not given in full)	inactive
CCOC(=O)NC(=O)COC(=O)c1ccc(O)cc1	inactive
COc1cc2cc(CN(CCc3ccccc3C)C(=S)NCCCN3CCOCC3)c(=O)[nH]c2cc1OC	7.94 µM (active)
Fc1ccc(CSc2nncn2NCc2ccc3c(c2)OCO3)cc1	inactive
COc1ccccc1-c1cc(C(=O)N/N=C/c2ccc(C)o2)c2ccccc2n1	inactive
CC(C)N1CCc2c(sc(NC(=S)NC(=O)c3ccccc3)c2C#N)C1	10 µM (active)
Cc1ccccc1-c1nc(CS(=O)CC(=O)NC(C)CCc2ccccc2)c(C)o1 (stereo not given)	inactive
CCOC(=O)c1cnc2ccccc2c1NCCc1ccc(OC)c(OC)c1	11.2 µM (active)
CCCN1C(=O)c2ccccc2NC1c1ccc(OC)cc1O (stereo not given)	12.6 µM (active)
COc1ccc(N(C)S(=O)(=O)c2cccc(C(=O)NCc3ccc(C)cc3)c2)cc1	12.6 µM (active)
Cc1ccc(-n2nnnc2Sc2nc([N+](=O)[O-])nn2C)cc1C	3.55 µM (active)
CC(NC(=O)CCl)c1ccccc1Br (stereo not given)	2.24 µM (active)
CCc1ccc(/C=C/c2c[nH]c3ccccc23)[n+](CC)c1	0.126 µM (active)
CC(=O)Nc1cccc(C(=O)/C=C/c2ccc(Br)cc2)c1	14.1 µM (active)

Compound	Potency
O=C(NCc1ccccc1)C1=C[C@@H](c2coc3ccccc3c2=O)C[C@@H](OCc2ccc(CO)cc2)O1	10 µM (active)
COc1ccc(-c2nc(N3CCN(C)CC3)sc2-c2ccc(OC)cc2)cc1	15.8 µM (active)
COc1ccccc1Nc1nnc(SCc2cc(=O)n3ccsc3n2)s1	12.6 µM (active)
O=S(=O)(c1ccc(OCC(O)CN2CCN(c3ccc(F)cc3)CC2)cc1)N1CCOCC1 (stereo not given)	11.2 µM (active)
CC(=O)/C(C#N)=C1\NC(=O)C(Cc2cc(Cl)ccc2Cl)S1 (stereo not given)	14.1 µM (active)
COc1ccc(-c2c(C(C)=O)c(C)n(C)c2C)cc1	12.6 µM (active)
O=C(Cc1cccs1)NCCc1ccc(Cl)cc1	4.47 µM (active)
CCOC(=O)C1=C(C)NC(C)=C(C(=O)OCC)C1c1cc(N)ccc1OC(F)F	5.62 µM (active)
O=C(c1ccc(S(=O)(=O)Cc2cc(F)ccc2F)c([N+](=O)[O-])c1)N1CCCC1	12.6 µM (active)
Cc1cc(C)cc(-n2c(N)c(C(=O)Nc3c(C)n(C)n(-c4ccccc4)c3=O)c3nc4ccccc4nc32)c1	4.47 µM (active)
COc1cc(C(=O)Nc2ccc(S(=O)(=O)Nc3cc(C)on3)cc2)cc(OC)c1OC	inactive
Cc1cc(C(=O)N2CCCC(N3CCN(c4cccc(C(F)(F)F)c4)CC3)C2)c(C)o1 (stereo not given)	12.6 µM (active)
O=C(C1CCC1)N1CCc2cc(S(=O)(=O)NCc3ccco3)ccc21	inactive
CC(=O)c1ccc(N/N=C(/C(N)=O)C2=NC(C)(C)Cc3ccccc32)cc1	7.08 µM (active)
CCOc1ccc(CCNC(=O)CCCn2nc(C)c3c(C)n(-c4ccccc4)nc3c2=O)cc1	11.2 µM (active)
COc1ccc(-c2nnc3ccc(SCC(=O)Nc4nc5ccc(C)cc5s4)nn23)cc1OC	1.26 µM (active)
Nc1cc[n+](CC(=O)c2ccc3c(c2)OCCO3)cc1	7.08 µM (active)
COc1ccc(OCCOc2ccc(S(=O)(=O)N3CCCC3)cc2C(N)=O)cc1	11.2 µM (active)
CC(C)(C)OC(=O)[C@H]1[C@H](c2ccc([N+](=O)[O-])cc2)C2(C(=O)c3ccccc3C2=O)C2c3ccccc3C=NN21 (stereo not given in full)	4.47 µM (active)
CC(NC(=O)c1ccc([N+](=O)[O-])o1)C12CC3CC(CC(C3)C1)C2 (stereo not given)	12.6 µM (active)
COc1cc(C(=O)Nc2ccc(Nc3ccccc3)cc2)cc(OC)c1OC	11.2 µM (active)

Source: PubChem BioAssay AID504850 (National Center for Advancing Translational Sciences (NCATS), 2011)
